This is part of a sample that, as a whole, favours compounds with a hit. Of some 83,000 tested, about 20% had one in any assay.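 Plates (96-well) were seeded with cells, treated with compound at one concentration, and incubated for 48 hours before percent growth was determined.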 Values without a mark were called inactive. The source made the active and inactive calls. The calls were made as follows: active = growth percent below 10; inactive = the rest.
System: MDA-MB-468 breast
Assay: NCI-60 one-dose screen, 48 h (100 = growth as untreated, 0 = no growth, -100 = all killed)
Conditions: 10 µM unless noted

SMILES	growth
C=C(C)C(=O)O[C@H]1C[C@@]2(C)OC(=CC2=O)/C(CO)=C\[C@H]2OC(=O)C(=C)[C@H]12	-34% (active)
CCCCCCCC(=O)SCC/C=C/[C@@H]1CC(=O)NCc2cc(ccn2)C2=N[C@@](C)(CS2)C(=O)N[C@@H](C(C)C)C(=O)O1	12.2%
COC1=CC(c2ccc[nH]2)=N/C1=C\c1[nH]c(C)c(CC(=O)OCc2ccccc2)c1C	-24.6% (active)
C#Cc1c2c(c(OC)c3c1OCO3)[C@H]([C@H]1OC(=O)c3c1ccc(OC)c3OC)N(C)CC2	79.9%
Fc1cc(C2=NNC(c3ccc[nH]3)C2)ccc1-n1ccc(C(F)(F)F)n1 (stereo not drawn)	89.7%
Clc1ccc(-c2nc(NCCc3ccccc3)nc3c(NCCc4ccccc4)cnn23)cc1	47.8%
COc1cccc(/C=C/C(=O)c2cc3c(N)c(C(=O)Nc4cccc(Cl)c4C)sc3nc2C)c1	-7.04% (active)
OC(c1cc(-c2cccc(Cl)c2)nc2ccccc12)C1CCCCN1 (stereo not drawn)	-77.5% (active)
N#Cc1c(-c2ccc(F)cc2)nc(N=Nc2c(O)[nH]c3ccccc23)nc1N1CCOCC1	59.1%
CCC1C[N+]2=C(c3cc(OC)c(OC)cc3CC2)c2c1cc1n2CCc2cc(OC)c(OC)cc2-1 (stereo not drawn)	1.92% (active)
Cc1cc2cn3c4ccc(O)cc4nc(N)c3c2cc1C	-9.7% (active)
COc1cc(OC)c(S(N)(=O)=O)cc1C(=O)/C=C/c1ccc(C)cc1	-36.2% (active)
Cc1nc2cnc(N)c(C#Cc3cncc(C(=O)Nc4ccc(CN5CCN(C)CC5)c(C(F)(F)F)c4)c3)c2nc1C	55.8%
